Experimental data: PubChem BioAssay (NCATS)
Records with an inconclusive call do not appear. The source made the active and inactive calls. The call rests on the fitted dose curve; in most records, active means well fitted cell-killing curve with a large enough effect; inconclusive means small, poorly fitted or top-dose-only effect, or effect the other way; inactive means no such curve, though single readings can be large or run the other way.

Test: Quantitative High-Throughput drug screen in 47 multiple myeloma cell lines against the NCATS MIPE library collection: PE2_PLB cell viability assay (AID 1919869); further: nearly all actives have a fitted effect of over 35% in size
Settings: PE2_PLB myeloma cells viability, ATP luminescence, 48 h; series mostly up to 45.8 µM
How it was run: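 MIPE 4.0 approved/investigational drugs; 500 cells/well; 48 h 37 °C humidified 5% CO2; CTG luminescence readout; DMSO = 100%, media = 0% viability.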
Potency means the concentration at half of the fitted maximal effect.

Row | Structure (SMILES) | Potency
1 | CS(=O)(=O)N(Cc1ccco1)CC(O)Cn1c2ccccc2c2ccccc21 (stereo unspecified) | 16.6 µM (active)
2 | Cc1ccn(-c2ccc(-c3ncco3)cc2)c(=O)c1-c1ccc2nc(N)ncc2c1 | 4.69 µM (active)
3 | Oc1ccc(C2=Cc3ccc(O)cc3OC2)cc1 | 9.35 µM (active)
4 | O=C(CCc1ccc(O)cc1)c1c(O)cc(O)cc1O[C@@H]1O[C@H](CO)[C@H](O)[C@H](O)[C@H]1O | inactive
5 | COc1ccc(Cc2ccc(NC(N)=O)cc2)cc1-c1cccc(Cl)c1 | inactive
6 | CC[C@]1(O)C[C@@H]2CN(CCc3c([nH]c4ccccc34)[C@@](C(=O)OC)(c3cc4c(cc3OC)N(C=O)[C@@H]3C45CCN4CC=C[C@](CC)([C@H]45)[C@@H](OC(C)=O)[C@]3(O)C(=O)OC)C2)C1 (stereo partly specified) | 16.6 µM (active)
7 | COc1ccc2cc(-c3nc(-c4ccc(S(C)=O)cc4)[nH]c3-c3ccncc3)ccc2c1 (stereo unspecified) | 14.8 µM (active)
8 | COc1cc(NC(=O)c2ccc(-c3ccc(Cl)cc3)o2)cc(OC)c1 | 5.9 µM (active)
9 | COC(=O)C1=CO[C@@H](O)[C@@H]2C(CO)=CC[C@@H]12 | 20.9 µM (active)
10 | CCOC1OC(=O)C[C@H]1NC(=O)[C@@H]1CCCN1C(=O)[C@@H](NC(=O)c1ccc(N)c(Cl)c1)C(C)(C)C (stereo partly specified) | inactive
11 | Nc1ncnc2c1ncn2[C@@H]1O[C@H](CO)C[C@@H]1O | inactive
12 | CC[C@@H]1C=C(C)C[C@H](C)C[C@H](OC)[C@H]2O[C@@](O)(C(=O)C(=O)N3CCCC[C@@H]3C(=O)O[C@H](C(C)=C[C@@H]3CC[C@H](Cl)[C@H](OC)C3)[C@H](C)[C@@H](O)CC1=O)[C@H](C)C[C@H]2OC | 20.9 µM (active)
13 | CC=CCC=CCCC(=O)[C@H]1O[C@@H]1C(N)=O | 23.5 µM (active)
14 | CC(C)C(=O)Oc1ccc(CO)cc1[C@H](CCN(C(C)C)C(C)C)c1ccccc1 | inactive
15 | Cc1ccc([C@@H]2O[C@H](CO)[C@@H](O)[C@H](O)[C@@H]2O)cc1Cc1ccc(-c2ccc(F)cc2)s1 | 18.7 µM (active)
16 | CN(C)c1cc(NC(=O)CNC(C)(C)C)c(O)c2c1C[C@@H]1C[C@H]3[C@H](N(C)C)C(=O)C(C(N)=O)=C(O)[C@@]3(O)C(=O)C1=C2O | inactive
17 | N#C[C@H]1C[C@H]2C[C@@H]2N1C(=O)[C@@H](N)C12CC3CC(CC(O)(C3)C1)C2 | 0.0026 µM (active)
18 | C[N+](C)(C)CC(=O)O | inactive

Row | Structure (SMILES) | Potency
19 | O=C(O)C=Cc1ccc(O)c(O)c1 | 16.6 µM (active)
20 | O=C(NC1CCOCC1)c1ccc(-c2cc(-c3cn[nH]c3-c3ccccn3)ccn2)cc1 | inactive
21 | CN[C@@H](C)C(=O)N[C@H]1CN(C(=O)CC(C)C)CC[C@H]2CC[C@@H](C(=O)NC(c3ccccc3)c3ccccc3)N2C1=O | 9.35 µM (active)
22 | CCC(=O)NC[C@H](Cc1ccc(OCCc2nc(-c3ccccc3)oc2C)cc1)NC(C)=CC(=O)c1ccc(C(F)(F)F)cc1 | 11.8 µM (active)
23 | Nc1ncnc2c1ncn2[C@@H]1O[C@@H](CO)[C@H](O)[C@H]1O | inactive
24 | C[C@H](NC(=O)c1sccc1OCc1ccc(Cl)cc1)c1ccccc1 | 18.7 µM (active)
25 | O=C(O)C(O)Cc1ccc(O)c(O)c1 (stereo unspecified) | 16.6 µM (active)
26 | N#CC1(c2ccc(NC(=O)c3cccnc3NCc3ccncc3)cc2)CCCC1 | 18.7 µM (active)
27 | O=c1ccn([C@@H]2O[C@H](CO)[C@H](O)[C@H]2O)c(=O)[nH]1 | inactive
28 | CC(C)(C)NC(=O)Nc1cccc(Nc2ncc(F)c(NC(C)(C)CO)n2)c1 | 18.7 µM (active)
29 | CCCCCNC(=O)N1CCC(CN(Cc2ccc(Cl)cc2)Cc2ccc([N+](=O)[O-])s2)C1 (stereo unspecified) | 23.5 µM (active)
30 | COCCCCC(=NOCCN)c1ccc(C(F)(F)F)cc1 | 18.7 µM (active)
31 | COc1cccc(-c2cc(=O)c3ccccc3o2)c1N | 4.18 µM (active)
32 | O=C(NCc1ccccc1)c1csc(Nc2ccncn2)n1 | 13.2 µM (active)
33 | Clc1cc(Cl)cc(CNc2ncncc2-c2ccc3c(c2)OCO3)c1 | 20.9 µM (active)
34 | CO[C@@H](C(=O)N1Cc2[nH]nc(NC(=O)c3ccc(N4CCN(C)CC4)cc3)c2C1)c1ccccc1 | 20.9 µM (active)
35 | NC1CCC(Nc2nc(Nc3ccc(C(=O)N4CCCCC4)cc3)c3ncn(-c4cccc(F)c4)c3n2)CC1 (stereo unspecified) | inactive
36 | Cc1c(NC(=O)c2ccc(C(C)(C)C)cc2)cccc1-c1cn(C)c(=O)c(Nc2ccc(C(=O)N3CCOCC3)cc2)n1 | 14.8 µM (active)
